This is part of a sample that, as a whole, favours compounds with a hit. Of some 83,000 tested, about 20% had one in any assay.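 A percent growth of 40 corresponds to 60% growth inhibition; 0 means no net growth; -100 means all cells died. Active threshold: below 10.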 The source made the active and inactive calls.
Experiments:
Experiment in all cases: NCI-60 one-dose screen, 48 h (100 = growth as untreated, 0 = no growth, -100 = all killed)
Details in all cases: 10 µM
[1] = test system: HCT-15 colon
[2] = test system: HT29 colon
[3] = test system: SNB-75 CNS
[4] = test system: SNB-19 CNS
[5] = test system: U251 CNS
[6] = test system: PC-3 prostate
[7] = test system: SK-MEL-5 melanoma
[8] = test system: UACC-62 melanoma
[9] = test system: LOX IMVI melanoma
[10] = test system: SK-MEL-28 melanoma

Measured: growth

Oc1ccc(Cn2cc3c(c2-c2ccccc2)CCc2cnoc2-3)cc1
inactive: [1] 100% | [2] 94% | [3] 91.9% | [4] 99.2% | [5] 88.9% | [6] 87.3% | [7] 89.9% | [8] 70.3% | [9] 88.7% | [10] 101%

CCOC(=O)c1cc2c(n1Cc1cccc(OC)c1)-c1oncc1CC2
inactive: [1] 28.7% | [4] 37.4% | [5] 22.4% | [6] 32.7% | [8] 30.8% | [9] 41.7% | [10] 37.8%
active: [2] 4.06% | [3] -5.1% | [7] 8.61%

O/N=C1\CCC2CCCCC2C1 (stereo not given)
inactive: [1] 99.6% | [2] 99.2% | [3] 71% | [4] 98.5% | [5] 107% | [6] 97.1% | [7] 102% | [8] 106% | [9] 98.2% | [10] 108%

COc1cc(-c2cc(/C=C/C(C)=O)[nH]n2)cc(OC)c1OC
inactive: [1] 65.7% | [2] 66.6% | [3] 84.7% | [4] 69.1% | [5] 56.6% | [6] 71.3% | [7] 79% | [8] 84.6% | [9] 62% | [10] 97.4%

c1ccc(OCCC[P+](c2ccccc2)(c2ccccc2)c2ccccc2)cc1
inactive: [1] 84.7% | [4] 12.7% | [8] 14.6% | [10] 26%
active: [2] 4.29% | [3] -5.17% | [5] 8.33% | [6] -0.485% | [7] -69.2% | [9] 2.53%

CCCn1c(=O)c2c(nc(-c3cccc(OCCCCl)c3)n2C)n(CCC)c1=O
inactive: [1] 69.1% | [2] 74.2% | [4] 32.9% | [5] 17% | [6] 62.3% | [7] 64.9% | [8] 78.9% | [9] 48.5% | [10] 81.7%
active: [3] -12.7%

COc1ccc(/C=C2\CCC3C(CCCC34OCCO4)C2=O)cc1 (stereo not given)
inactive: [1] 66.2% | [2] 80.1% | [3] 105% | [4] 90.1% | [5] 99.2% | [6] 86.4% | [7] 87.3% | [8] 81% | [9] 80.8% | [10] 95.1%

CC(C)=C1CCC(C)C/C1=N\N=C(N)N (stereo not given)
inactive: [1] 99.7% | [2] 102% | [3] 97.7% | [4] 97.5% | [5] 96.5% | [6] 87.9% | [7] 98.6% | [8] 103% | [9] 93.9% | [10] 109%

CCCCCCCCCCCCCCCC(=O)N1CCN(C)CC1
active: [9] -38.1%
inactive: [1] 73.2% | [2] 51.1% | [3] 88.8% | [4] 105% | [5] 78.7% | [6] 68.8% | [7] 81.7% | [8] 88.8% | [10] 88.7%

O=CNc1c(Cl)cc2c(c1Cl)Cc1cc([N+](=O)[O-])ccc1-2
active: [7] 5.14%
inactive: [1] 29.3% | [2] 58.4% | [3] 65.6% | [4] 87.5% | [5] 78.1% | [6] 40.2% | [8] 48.8% | [9] 55.7% | [10] 106%

NC1CCC(Nc2nc(NCc3ccc(-c4ccccc4O)nc3)c3ncn(C4CCCC4)c3n2)CC1 (stereo not given)
active: [1] -4.18% | [2] -22.5% | [3] -70.1% | [4] 8.53% | [5] -23% | [6] -3.87% | [7] -94.1% | [8] -55% | [9] -82.8% | [10] -58.9%

Cn1c([N+](=O)[O-])cnc1C=C1C(=O)c2ccccc2C1=O
inactive: [1] 23.2% | [2] 56.1% | [3] 51% | [4] 85.1% | [5] 57.2% | [6] 60.1% | [7] 42.6% | [8] 17.5% | [9] 21.7% | [10] 39.2%

COc1ccc(NC(=O)c2sc3nc4c(cc3c2N)C(O)CCC4)cc1 (stereo not given)
inactive: [1] 95.5% | [2] 97.8% | [3] 110% | [4] 97.1% | [5] 105% | [6] 95.7% | [7] 99.5% | [8] 98.9% | [9] 102% | [10] 102%

c1ccc(C2CCCCC2)c(OCCCCCN2CCNCC2)c1
active: [1] -34.7% | [2] 3.84% | [8] -51.3% | [9] -35% | [10] -15.8%
inactive: [3] 48.3% | [4] 71.1% | [5] 26.1% | [6] 43.6% | [7] 16.5%

O=c1c2cccc3c(Nc4ccc(Br)cn4)ccc(c32)c2nc3ccccc3n12
inactive: [1] 72% | [2] 94.6% | [3] 44% | [4] 85.9% | [5] 93.6% | [6] 76.7% | [7] 76.2% | [8] 84.8% | [9] 87.2% | [10] 72.9%

CCOC(=O)c1ccc(N(C=O)CCC(=O)CCl)cc1
active: [2] 1.42% | [5] 4.55% | [7] 2.68% | [9] 3.93%
inactive: [1] 17.8% | [3] 26.5% | [4] 59.4% | [6] 26% | [8] 13% | [10] 34%

Cc1cc(/C=C2\SC(=Nc3ccccc3)N(C3CCCC3)C2=O)c(C)n1-c1ccc(Cl)cc1
active: [1] -28.2% | [2] -65.8% | [3] -51.3% | [4] -65.8% | [5] -91.1% | [6] -63.4% | [7] -97.9% | [8] -56.3% | [9] -72.7% | [10] -69.8%

CCCCCCCC/C=C/CCCCCCCCC1=NCCN1CCO
inactive: [1] 59.2% | [2] 19.7% | [3] 57.3% | [4] 92.8% | [5] 54.1% | [6] 46.2% | [7] 85.6% | [8] 90.5% | [10] 90.5%
active: [9] -7.51%

Cc1ccccc1C1=N[C@@H](Cc2ccccc2)C(=O)c2c(nc3ccccn23)N1
inactive: [1] 100% | [2] 115% | [3] 70.8% | [4] 109% | [5] 100% | [6] 89.4% | [7] 103% | [8] 103% | [9] 91.7% | [10] 113%

O=C(NCCc1nccs1)c1cnc2c(S)cccc2c1
active: [7] -22.1% | [8] -6.53% | [9] 2.38%
inactive: [1] 17.6% | [2] 20.4% | [3] 44.1% | [4] 28.5% | [5] 12.8% | [6] 34.2% | [10] 30.5%

COc1ccc(S(=O)(=O)Nc2ccc(OCc3nnc(-c4ccc(Cl)cc4)o3)c(F)c2)cc1
inactive: [1] 65.5% | [2] 83.7% | [3] 67.1% | [4] 65.8% | [5] 68.4% | [6] 52.3% | [7] 15.7% | [8] 42.4% | [9] 52.7% | [10] 83.8%

O=NN(CC(=O)N/N=C/C=C\c1ccccc1)CC(=O)N/N=C/C=C/c1ccccc1
inactive: [1] 94% | [2] 110% | [3] 72.9% | [4] 92.5% | [5] 89% | [6] 85.2% | [7] 84.9% | [8] 101% | [9] 87.6% | [10] 99.4%

O=S(=O)(NC1c2ccccc2Oc2ccccc21)c1cc(Cl)ccc1Cl
inactive: [1] 93.7% | [2] 91.4% | [3] 90.2% | [4] 97.2% | [5] 95.7% | [6] 88.9% | [7] 94.6% | [8] 93.2% | [9] 96.1% | [10] 110%

CCc1cc2n(n1)-c1ncc(C(=O)OC)cc1Oc1ccccc1-2
inactive: [1] 96.7% | [2] 112% | [3] 89.4% | [4] 109% | [5] 94.4% | [6] 97.5% | [7] 96.2% | [8] 102% | [9] 96.8% | [10] 120%

COc1ccc2oc(=O)cc(C(c3ccc[nH]3)c3ccc[nH]3)c2c1
active: [1] 9.01% | [2] -10.5% | [5] -7.61% | [7] -31.4% | [9] 7.59%
inactive: [3] 29.6% | [4] 22.1% | [6] 20.3% | [8] 30.7% | [10] 37.7%

COc1cc(-c2nc3ccc(C)cc3[nH]2)ccc1OCC(=O)N=Nc1c(O)[nH]c2ccccc12
active: [2] -77.1% | [3] -34.8% | [4] -75.2% | [5] -96.3% | [6] -63.8% | [8] -83.1% | [9] -97.7% | [10] -77.5%
inactive: [1] 52.7% | [7] 29.1%

From PubChem BioAssay (NCI)
